# Calls of active or inactive are those of the source.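 How the source made its calls, unless noted: active means fluorescence slope after compound addition differing from the mean of all screened samples at 99.7% confidence, in either direction; inactive means the rest.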
# Columns and labels:
# [1] = inhibitors of TNFa-induced NFkB p65 translocation, primary screen, imaging, HUVEC, MLSMR starter and 10KST1 sets (AID 438;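 active means inhibition above 20% together with a positive visual image hit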;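 further: compound added about 3h40 before a 20 min TNFalpha stimulation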;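 on inhibition: signal is the nuclear over cytoplasmic p65 intensity ratio per well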); conditions: HUVEC TNFa-induced p65 nuclear translocation; cell count: measured here: nuclei count (cytotoxicity indicator), at 2.08 µM; inhibition: at 2 µM, stronger effect = higher value, 0% TNFa-plus-vehicle, 100% no-TNFa wells
# [2] = reduction of polyQ htt aggregates in cells – imaging, exon1htt(103Q)mCFP cells, high-content imaging, primary screen (AID 483;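 active means visual image review flags a hit and inhibition of aggregation exceeds 20%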;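 further: compound exposure lasted 3 days before fixation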;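 on nuclei count: percent of the per-plate median nuclei count of sample wells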); conditions: exon1htt(103Q)mCFP cell line, aggregate imaging, at 2 µM; inhibition of aggregation: stronger effect = higher value; nuclei count: measured here: cell count, toxicity
# [3] = endothelial E-selectin expression blockers – imaging, HUVEC, immunofluorescence, MLSMR starter and 10KST1 sets, primary screen (AID 487;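 active means visually confirmed hit in the image check and inhibition above 20%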;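 on inhibition: signal is fraction of cell area covered by stained E-selectin grains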;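 on nuclei count: 100% = median nuclei count of all wells on the same plate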); conditions: HUVEC TNFalpha-induced E-selectin immunofluorescence imaging, at 2 µM; inhibition: stronger effect = higher value; nuclei count: measured here: cell number, toxicity
# [4] = molecular target: Voltage-gated potassium channel subunit beta-2 (Rattus norvegicus) (UniProt P62483); experiment: inhibitors of rat Kvbeta2 reductase activity – biochemical, NADPH fluorescence, primary screen (AID 622;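 active means fluorescence slope higher than the sample average by over 3 SD, cut at about -0.22 in these data, passing the limit was not always enough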;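 further: slope of raw intensity against log time taken from 70 to 1610 s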); conditions: recombinant KvBeta, 4-cyanobenzaldehyde reduction, at 10 µM, stronger effect = higher value
# [5] = molecular target: Voltage-gated potassium channel subunit beta-2 (Rattus norvegicus) (UniProt P62483); experiment: enhancers of rat Kvbeta2 NADPH turnover – biochemical, NADPH fluorescence, primary screen (AID 623;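 active means NADPH fluorescence slope more negative than the mean of all samples by about 3 SD, 99.7% confidence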;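 further: fluorescence intensity change per second fitted from 20 to 320 s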); conditions: Recombinant KvBeta, NADPH fluorescence decrease slope, 10 min; at 10 µM; stronger effect = lower value
# [6] = molecular target: Alpha-2C adrenergic receptor (Homo sapiens) (UniProt P18825); experiment: compounds altering alpha2C-coupled GIRK flux – cell-based, HEK293 alpha2C/GIRK1/2, thallium flux, primary screen (AID 624); conditions: thallium flux BTC fluorescence, at 10 µM, actives lie on both sides;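 further: slope of fluorescence ratio to pre-addition baseline per second over 15 to 24 s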
# [7] = blockers of RIG-like receptor reporter activation – cell-based, Sendai virus stimulus, luciferase, 10K MLSCN set, TLR/RLR signaling modifier project, primary screen (AID 602276;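 active means inhibition at or above 50% at 10 µM; inactive means inhibition below 50%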;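 further: firefly luciferase from ISG56 promoter only with Renilla not read in this screen; 0% = Sendai virus plus DMSO and 100% = medium plus DMSO without virus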); conditions: HEK293 RL24 IRF3 luciferase reporter, at 10 µM, stronger effect = higher value
# [8] = TLR3 IRF3 reporter activation blockers – cell-based, poly I:C stimulus, luciferase, 10K MLSCN set, primary screen (AID 602277;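 active means inhibition of the reporter signal at or above 50%; inactive means inhibition below 50%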); conditions: HEK293-TLR3 RL24 IRF3 luciferase reporter, at 10 µM, stronger effect = higher value
# Alpha-2C adrenergic receptor (Homo sapiens), sequence (P18825 whole entry, looked up): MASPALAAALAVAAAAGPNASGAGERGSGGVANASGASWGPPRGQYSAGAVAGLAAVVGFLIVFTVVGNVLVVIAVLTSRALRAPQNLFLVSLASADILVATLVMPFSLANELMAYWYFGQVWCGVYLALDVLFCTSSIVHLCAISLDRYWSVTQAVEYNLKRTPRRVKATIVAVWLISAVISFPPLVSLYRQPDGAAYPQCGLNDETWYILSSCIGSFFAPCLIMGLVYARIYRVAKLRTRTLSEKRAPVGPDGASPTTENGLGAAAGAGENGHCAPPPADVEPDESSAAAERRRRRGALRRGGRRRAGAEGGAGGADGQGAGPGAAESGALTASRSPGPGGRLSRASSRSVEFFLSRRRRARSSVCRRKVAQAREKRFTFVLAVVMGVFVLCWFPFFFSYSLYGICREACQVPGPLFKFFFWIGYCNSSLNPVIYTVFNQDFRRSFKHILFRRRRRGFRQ
# Voltage-gated potassium channel subunit beta-2 (Rattus norvegicus), sequence (P62483 whole entry, looked up): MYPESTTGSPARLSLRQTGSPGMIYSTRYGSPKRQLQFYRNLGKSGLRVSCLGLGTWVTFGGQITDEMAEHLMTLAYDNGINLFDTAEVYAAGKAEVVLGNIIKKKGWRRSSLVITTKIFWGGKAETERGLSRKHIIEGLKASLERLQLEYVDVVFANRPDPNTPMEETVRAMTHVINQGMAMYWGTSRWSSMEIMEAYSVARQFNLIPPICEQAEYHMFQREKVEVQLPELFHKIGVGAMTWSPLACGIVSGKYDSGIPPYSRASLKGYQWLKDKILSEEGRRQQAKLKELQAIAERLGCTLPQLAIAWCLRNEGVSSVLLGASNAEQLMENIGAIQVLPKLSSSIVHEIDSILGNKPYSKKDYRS
SMILES,cell count [1],inhibition [1],inhibition of aggregation [2],nuclei count [2] [%],inhibition [3],nuclei count [3] [%],fluorescence slope [4],NADPH fluorescence slope [5],slope [6],inhibition [7],inhibition [8]
C=CCNC(=O)CN(c1cccc(Br)c1)S(C)(=O)=O,322,-0.5% (inactive),13.9% (inactive),95.4,21.4% (inactive),115,-0.509 (inactive),2.5e-05 (inactive),0.00557 (inactive),8.3% (inactive),14.4% (inactive)
COc1ccc(CCn2c(-c3ccco3)nc3nc4ccccc4nc32)cc1,806,-5.6% (inactive),-7.3% (inactive),101,-25.4% (inactive),115,-0.445 (inactive),-3.4e-05 (inactive),0.00679 (inactive),18.8% (inactive),-6.71% (inactive)
O=C(O)C1C2C=CC(C3CC23)C1C(=O)NCCc1ccccc1 (configuration not stated),494,-7.5% (inactive),19.2% (inactive),54,-50% (inactive),104,-0.467 (inactive),-3.5e-05 (inactive),0.00628 (inactive),-3.61% (inactive),11.6% (inactive)
COC(=O)CC1C(=O)NCCN1C(=O)NC1CCCCC1 (configuration not stated),714,-4.5% (inactive),-18.8% (inactive),110,-116% (inactive),110,-0.559 (inactive),-1.3e-05 (inactive),0.0059 (inactive),-2.45% (inactive),2.41% (inactive)
CCOc1ccc(C(=O)Nc2ccc(N3CCN(C)CC3)cc2)cc1Br,434,3.4% (inactive),0.4% (inactive),95.5,6.4% (inactive),89.5,-0.571 (inactive),-3.6e-05 (inactive),0.00342 (inactive),-15.1% (inactive),-22.4% (inactive)
COC(=O)c1sccc1NC(=O)c1csc(C)c1,406,-5.4% (inactive),0.6% (inactive),88,-42.1% (inactive),123,-0.384 (inactive),-0.000107 (inactive),0.00657 (inactive),18.7% (inactive),36.8% (inactive)
Cc1cccc(Nc2nc3c(c(=O)n(C)c(=O)n3C)n2Cc2ccccc2)c1,470,7.2% (inactive),6.5% (inactive),94.7,-73.5% (inactive),106,-0.588 (inactive),-2.8e-05 (inactive),0.00618 (inactive),3.57% (inactive),20.4% (inactive)

# Source: PubChem BioAssay
